The sample as a whole holds a higher share of hits than the screen did.
Shiga inhibitor: blocks Shiga toxin action in Vero cells. 9.2% of 290,000 active. inhibition, % at 38.7 µM. AID 2315. Vero cells, Shiga toxin protein synthesis inhibition reporter; in the data active means inhibition mostly above about 28%, no sharp cut-off; inactive means mostly below about 43%; further: 0% is about no effect
RE007 growth inh: less growth of the S. pombe RE007 Vpr strain; S. pombe RE007 Vpr strain, BacTiter-Glo ATP luminescence, 24 h; Potency, µM (highest dose often 92.2 µM), for inactives: at the top dose activity change, negative = less growth, actives largely listed as inhibitors; 0.21% of 360,000 active; AID 651644; active means well fitted falling curve with a large enough effect; inconclusive means small, poorly fitted or top-dose-only effect; inactive means no such curve, though single readings can be large or run the other way; further: potency means the concentration at half of the fitted maximal effect; on the % scale 0 is the no-effect control and ±100 the full control effect; nearly all actives have a fitted effect of over 50% in size
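Fission yeast RE007 carrying one integrated HIV-1 vpr copy, seeded at OD 0.01 in PMG+AL medium with 23 nL pinned compound. Grown 24 h at 30 degrees; viability read by BacTiter-Glo luminescence after 5 min.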
Giardia FBPA inh-1: inhibitors of Giardia lamblia fructose-1,6-bisphosphate aldolase | A8B2U2 | purified Giardia FBPA | Potency, µM (highest dose often 59.6 µM), inactives show at the top dose activity, negative = inhibition, actives largely listed as inhibitors | 0.71% of 290,000 active; further: potency means the concentration at half of the fitted maximal effect; on the % scale 0 is the no-effect control and ±100 the full control effect; nearly all actives have a fitted effect of over 55% in size
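Giardia FBPA (40 nM reagent) was preincubated 10 min at RT with compound (up to 57.5 uM final), then substrate plus GAPDH/TPI/NAD/arsenate coupling system with diaphorase/resazurin was added; resorufin fluorescence (525/598 nm) was read after 20 min.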
LmPK inh: blocks Leishmania mexicana pyruvate kinase activity; Q27686; purified LmPK, Kinase-Glo ATP luminescence, 1 h; Potency, µM (titrated, usually from 57.5 µM), for the others: at the highest dose activity change, negative = inhibition, most hits filed as inhibitors; 0.37% of 290,000 active; further: potency means the concentration at half of the fitted maximal effect; on the % scale 0 is the no-effect control and ±100 the full control effect
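Purified LmPK (0.1 nM) with 0.5 mM PEP and 0.1 mM ADP in imidazole buffer pH 7.2 with MgCl2/KCl, 1 h at room temperature. ATP formed was read by luciferase luminescence and normalized to no-enzyme and uninhibited controls.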
CHX counter: affects cycloheximide protein synthesis inhibition readout, counter-screen | cell reporter, cycloheximide protein synthesis inhibition counterscreen | max response, % | 12% of 300,000 active | AID 2314; in the data active means max response mostly above about 13%, no sharp cut-off; inactive means mostly below about 14%; further: read at 38.3 µM for the half of the compounds with a filed dose; 0% is about no effect
Tb PYK inh: T. brucei pyruvate kinase inhibition | 0.12% of 410,000 active | Potency, µM (doses to about 76.8 µM), without a hit: at the highest dose activity, negative = inhibition, actives largely listed as inhibitors | TbPYK enzyme, Kinase-Glo Plus ATP luminescence, 45 min; further: potency means the concentration at half of the fitted maximal effect; on the % scale 0 is the no-effect control and ±100 the full control effect; nearly all actives have a fitted effect of over 50% in size
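Luminescent Kinase-Glo Plus end-point after 45 min room-temperature reaction of T. brucei pyruvate kinase started with 130 uM ADP (final). Buffer TEA 50 mM pH 7.2 with KCl, MgCl2, BSA, Tween-20; titration-based qHTS with fitted concentration-effect curves.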
Giardia growth: inhibitors of Giardia lamblia growth. shares compounds with Giardia FBPA inh-1. Giardia lamblia trophozoite growth inhibition. Potency, µM (doses to about 57.5 µM), for inactives: at the highest dose activity change, negative = inhibition, usual class: inhibitors. 5% of 1,500 active. AID 2785;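 further: potency means the concentration at half of the fitted maximal effect; trophozoites exposed to compound for 48 h at 37 °C; on the % scale 0 is the no-effect control and ±100 the full control effect; nearly all actives have a fitted effect of over 70% in size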
Mammal cell tox: counter-screen for Giardia aldolase inhibitors: mammalian cell toxicity; shares compounds with Giardia FBPA inh-1; Potency, µM (titrated, usually from 57.5 µM), without a hit: at the top dose viability change, negative = toxicity, actives largely listed as inhibitors; 4% of 1,500 active; mammalian cell viability counter-screen, qHTS; AID 2786;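 further: Chinese hamster ovary cells used as mammalian cytotoxicity surrogate; viability measured as cellular ATP by luminescence; potency means the concentration at half of the fitted maximal effect; compound exposure lasted 48 h before reading; on the % scale 0 is the no-effect control and ±100 the full control effect; nearly all actives have a fitted effect of over 60% in size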
Giardia FBPA inh-2: confirmation of Giardia fructose-bisphosphate aldolase inhibitors | shares compounds with Giardia FBPA inh-1 | purified Giardia aldolase enzyme activity, qHTS | Potency, µM (highest dose often 57.5 µM), for the others: at the highest dose activity change, negative = inhibition, actives largely listed as inhibitors | 5% of 1,500 active; further: potency means the concentration at half of the fitted maximal effect; on the % scale 0 is the no-effect control and ±100 the full control effect; nearly all actives have a fitted effect of over 45% in size
Rabbit FBPA inh: selectivity test for Giardia aldolase inhibitors: rabbit aldolase; shares compounds with Giardia FBPA inh-1; Rabbit muscle FBPA enzyme inhibition, selectivity counter-screen; Potency, µM (doses to about 57.5 µM), without a hit: at the highest dose activity, negative = inhibition, hits mostly inhibitors; 4% of 1,500 active; AID 2794; further: potency means the concentration at half of the fitted maximal effect; on the % scale 0 is the no-effect control and ±100 the full control effect; nearly all actives have a fitted effect of over 60% in size
Target sequence (P00883 whole entry, looked up): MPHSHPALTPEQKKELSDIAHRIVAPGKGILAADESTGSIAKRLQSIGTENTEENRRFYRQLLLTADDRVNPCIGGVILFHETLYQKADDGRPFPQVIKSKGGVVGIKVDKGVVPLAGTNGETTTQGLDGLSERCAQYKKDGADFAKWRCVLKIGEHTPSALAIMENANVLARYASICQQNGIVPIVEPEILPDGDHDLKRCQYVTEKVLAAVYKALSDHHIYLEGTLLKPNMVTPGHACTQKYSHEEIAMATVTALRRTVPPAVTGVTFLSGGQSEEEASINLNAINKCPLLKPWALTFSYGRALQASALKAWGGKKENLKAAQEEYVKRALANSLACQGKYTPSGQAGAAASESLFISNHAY
GAPDH counter: counter-screen for Giardia aldolase inhibitors: GAPDH coupling enzyme | shares compounds with Giardia FBPA inh-1 | GAPDH coupling enzyme counterscreen, biochemical, qHTS | Potency, µM (doses to about 57.5 µM), inactives show top-dose activity change, negative = inhibition, usual class: inhibitors | 6% of 1,500 active | AID 2795; further: potency means the concentration at half of the fitted maximal effect; on the % scale 0 is the no-effect control and ±100 the full control effect; nearly all actives have a fitted effect of over 55% in size
Active calls of the source: *; i = inactive; ? = inconclusive; . = no result shown; [ ] = another dose, or the depositor's remark. Unless noted, the call rests on the fitted dose curve; in most records, active means well fitted curve in the direction sought with a large enough effect; inconclusive means small, poorly fitted or top-dose-only effect, or another doubt; inactive means no such curve, though single readings can be large; an effect the other way counts as inactive or inconclusive.

SMILES	Shiga inhibitor	RE007 growth inh	Giardia FBPA inh-1	LmPK inh	CHX counter	Tb PYK inh	Giardia growth	Mammal cell tox	Giardia FBPA inh-2	Rabbit FBPA inh	GAPDH counter
Nc1ccn([C@@H]2O[C@H](C(=O)N[C@H](CO)Cc3ccccc3)[C@@H](O)[C@H]2O)c(=O)n1	.	4%	.	.	.	-7%	.	.	.	.	.
COC(=O)c1ccc(OCC(=O)c2ccc(O)cc2O)cc1	54	-5%	10%	3%	11	-4%	.	.	.	.	.
NS(=O)(=O)c1ccc(NS(=O)(=O)c2ccc(NC(=S)Nc3ccccc3)cc2)cc1	-12	-3%	-1%	-2%	-2	-5%	.	.	.	.	.
CCOC(=O)CCc1c(C)nc(-n2[nH]c(C)c(CCO)c2=O)[nH]c1=O	-3	-14%	14µM*	1%	5	0%	5%[10.4 µM]	0%	-4%	5%	-1%
Cc1nc(NC(=O)CN2CCCCC2)sc1C(=O)N(C)C	15	3%	3.2µM*	-5%	0	1%	-7%[38.3 µM]	4%	-9%	8%	-5%
CC(Sc1nnc2ccccn12)C(=O)Nc1ncc(Cl)cc1Cl (stereo unspecified)	18	-10%	11%	2%	26	2%	.	.	.	.	.
C/C(CC(=O)Nc1ccc(Cl)cc1C(F)(F)F)=N\NC(N)=S	10	2%	20µM*	-8%	11	-5%	3%[10.4 µM]	12%	17%	9%	14%
N#C/C(=N\Nc1ccccc1)C(N)=S	25	27%	20µM*	6%	8	-7%	?	7%	12%	24%	13%
CCOC(=O)c1oc2c(O)c(O)ccc2c(=O)c1-c1nncn1-c1ccccc1	-9	-17%	4.5µM*	-4%	1	-7%	-28%	-20%	?	?	-18%
O=C(Cc1ccc(Cl)cc1)c1c(O)cc(O)cc1O	.	.	10%	.	.	.	.	.	.	.	.
NS(=O)(=O)c1ccc(-c2ccc(C=O)o2)cc1	-10	4%	0%	0%	-2	0%	.	.	.	.	.
COc1ccc(CN(C(=O)c2oc3cc(C)ccc3c2C)C2CCS(=O)(=O)C2)cc1OC (stereo unspecified)	1	-8%	-2%	-4%	-1	-12%	.	.	.	.	.
COC(=O)c1cccc(-n2nnnc2SCC(=O)Nc2nc3c(s2)CCCC3)c1	1	13%	0%	-5%	-3	9%	.	.	.	.	.
COc1ccc([C@]23Cc4cc(OC)c(OC)cc4C(O2)C2=C(CC4(CCCCC4)OC2=O)O3)cc1	i	.	8%[12.9 µM]	-8%[11.5 µM]	5	.	.	.	.	.	.
CSC1=NS(=O)(=O)c2c(C)nn(C)c2S1	2	-6%	16µM*	29%	0	2.5µM*	30%	9%	-3%	40µM*	?
O=C(NCCO)c1cc2ccccc2cc1O	-8	-12%	2µM*	-1%	-2	-2%	-11%[38.3 µM]	-1%	?	?	?
Cn1c(=O)c(=O)n(C)c2cc([N+](=O)[O-])c([N+](=O)[O-])cc21	3	9%	-20%	3%	-3	1%	.	.	.	.	.

High-throughput results deposited in PubChem BioAssay by National Center for Advancing Translational Sciences (NCATS).
